According to PubChem BioAssay (EPA / NIEHS):
Activity calls are given as the source filed them. Rule for the calls: active = hit-call score of the fitted dose curve at least 0.9, where 1 is the maximum; inactive = score below 0.9.

Assay: CCTE_Shafer_MEA_acute_firing_rate_mean: CCTE's Neural Acute Assay for Mean Firing Rate, Shafer Lab (AID 2284009)
Method: CCTE_Shafer_MEA_acute assay is conducted using Axion Biosystems 48 well microelectrode array (MEA) plates and Maestro recording system. Each well of the MEA plate contains a grid of 16 microelectrodes embedded in the culture surface. Electrically active cells, such as neurons, can be cultured over the electrodes, and electrical activity in these cells can be recorded extracellularly. The spontaneous firing of neurons is captured from each electrode on a microsecond timescale providing both temporally and spatially precise data. […] The CCTE_Shafer_MEA_acute assay uses primary cultures of rat cortical neurons. As these cultures mature over time, neural networks develop functional activity and form cohesive networks in which electrical activity can be highly coordinated. Baseline 40-minute recordings are made on days post-plating 13 or 15, followed by a secondary 40-minute recording after chemical exposure.CCTE_Shafer_MEA_acute_firing_rate_mean is a component of the CCTE_Shafer_MEA_acute assay. It measures the frequency number of spikes (action potential firings) as the total number of spikes divided by the length of the recording in a microelectrode array (MEA) using Axion Biosystems Maestro 768 channel amplifier with the AxIS adaptive spike detector. The firing rate is divided by the number of electrodes to report a well-mean value. The recordings before and after chemical treatment are used to calculate a percent change in the mean firing rate in each well.Data from the assay component CCTE_Shafer_MEA_acute_firing_rate_mean was analyzed into 1 assay endpoint. This assay endpoint, CCTE_Shafer_MEA_acute_firing_rate_mean, was analyzed in the negative analysis fitting direction relative to DMSO as the negative control and baseline of activity. Using a type of functional reporter, gain or loss-of-signal activity can be used to understand electrical activity.
Spontaneous activity in the cortical cultures was recorded using an Axion Biosystems Maestro 768 channel amplifier and Axion Integrated Studios (AxIS) v1.8 (or later) software. The amplifier recorded from all channels simultaneously (gain = 1200 x; sampling rate = 12.5 kHz/channel): raw signals were filtered with a Butterworth band-pass filter (300-5000 Hz), which filters out slower local field potentials leaving only fast potentials, i.e., "spikes", arising from extracellular currents associated with action potentials (Pine 2006; Wheeler and Nam 2011). On-line spike detection of filtered signals was conducted with the AxIS adaptive spike detector, using a threshold of 8x the root mean squared (rms) noise on each channel. Any electrodes with rms noise levels greater than 5 uV were grounded (e.g., no data were recorded). Once grounded, an electrode was grounded for the duration of the experiment. All recordings were conducted at 37 C. Wells were deemed usable if on the day of the exposure >/= 10 electrodes were active (defined as >/= 5 spikes/min). On DIV 13 or 15, a minimum of three wells from one cortical culture preparation were treated with each compound (0.03-40 uM). Prior to recording baseline activity, each mwMEA plate was placed in the Maestro at 37 C and allowed to sit for 20 min while firing rates stabilized. Baseline activity (40 min) was recorded before the addition of each compound. An additional 40 min of spontaneous activity was recorded in the presence of each compound. Changes in network parameters relative to baseline were assessed following compound treatment.

Row | SMILES | AC50 | outcome
1 | CCC(C)c1ccccc1O (configuration not stated) | 2.06 µM (active) | –
2 | CN(C)CCOC(c1ccccc1)c1ccccc1 | 4.98 µM (active) | –
3 | CCCCCCCCCCCC | – | inactive
4 | CCCCC=O | – | inactive
5 | CCCCc1oc2ccccc2c1C(=O)c1cc(I)c(OCCN(CC)CC)c(I)c1 | 8.87 µM (active) | –
6 | Oc1c(Cl)cc(Cl)cc1Sc1cc(Cl)cc(Cl)c1O | – | inactive
7 | O=C(CCCN1CCC(O)(c2ccc(Cl)cc2)CC1)c1ccc(F)cc1 | 1.78 µM (active) | –
8 | CC(=O)Nc1ccc(O)cc1 | – | inactive
9 | OCC(CO)(CBr)CBr | – | inactive
10 | N=C(N)c1ccc(OCCCCCOc2ccc(C(=N)N)cc2)cc1 | – | inactive
11 | Oc1ccc(Cc2ccccc2O)cc1 | 0.000868 µM (active) | –
12 | O=C1NS(=O)(=O)c2ccccc21 | 0.00978 µM (active) | –
